Experimental data from the OligoGym collection.

Target: HNRNPL
Test: pooled miR-30 sensor sort-seq; sequence = guide strand
Details: shRNA
Also: reference of the scale not given here.

Question: With TTAAGGTTAAGTAAGCCTCTAC as the sequence, how does the sensor-assay potency score (higher = more potent) read?
Answer: 0.152

Question: For TAAAAGTGAAGGTTAATCTTGG, which sensor-assay potency score (higher = more potent) is on record?
Answer: 0.553

Question: Which sensor-assay potency score (higher = more potent) does the source give for TAGAGTAGTTGACAAAAGCTGG here?
Answer: -0.329

Question: With TTGTGTAGTCCCAAGTATCCTG as the sequence, how does the sensor-assay potency score (higher = more potent) read?
Answer: 0.0698

Question: ATAGTGTAAAGAACATCCGTGG was tested. Which sensor-assay potency score (higher = more potent) did it give?
Answer: -0.231

Question: Which sensor-assay potency score (higher = more potent) does the source give for TTAAAAGTGAAGGTTAATCTTG here?
Answer: -0.688

Question: For TTGAACACATTCAAGCGTGTAG, which sensor-assay potency score (higher = more potent) is on record?
Answer: 0.215

Question: With TTCTTGAACACATTCAAGCGTG as the sequence, how does the sensor-assay potency score (higher = more potent) read?
Answer: -0.271

Target: HNRNPU
Test: as above
Details: shRNA

Question: For TTCTTCTTCAACAGGTGGCTGA, which sensor-assay potency score (higher = more potent) is on record?
Answer: -0.158

Question: For TTTCATCAAACTTTTCTCCATA, which sensor-assay potency score (higher = more potent) is on record?
Answer: -0.817

Question: Which sensor-assay potency score (higher = more potent) does the source give for TATTGCTTTTCTTTGAGCCAGT here?
Answer: -0.865

Question: Which sensor-assay potency score (higher = more potent) does the source give for TTTGCTTCTTAAAACCTGCCAC here?
Answer: 0.467

Question: For TTCATCTCAAAACACACTTTGC, which sensor-assay potency score (higher = more potent) is on record?
Answer: -0.868

Question: For TTGAGTAACTACCACGGCCAGG, which sensor-assay potency score (higher = more potent) is on record?
Answer: -1.38

Question: AACTACAACAGCTTTTCGCTGG was tested. Which sensor-assay potency score (higher = more potent) did it give?
Answer: 0.276

Question: With TTCTTCCTTATATTGCTCCAAG as the sequence, how does the sensor-assay potency score (higher = more potent) read?
Answer: -1.21

Question: Which sensor-assay potency score (higher = more potent) does the source give for TTGCTTATAGTCTTCATCTTTT here?
Answer: -0.867

Question: With TAAAATTTCGCTTCTTTCGGGC as the sequence, how does the sensor-assay potency score (higher = more potent) read?
Answer: 0.159

Question: Which sensor-assay potency score (higher = more potent) does the source give for TTATCCATAATAGTATTTGTGC here?
Answer: -0.391

Target: HOOK2
Test: as above
Details: shRNA

Question: Which sensor-assay potency score (higher = more potent) does the source give for TTAGGAAATAGTACCTGCGGGA here?
Answer: -0.0973

Question: How did the sensor-assay potency score (higher = more potent) turn out when TCAGCTTCCAGTTGGGACCTGG was run?
Answer: -0.00912

Question: ATGGTCTGCATGACCATGCGGG was tested. Which sensor-assay potency score (higher = more potent) did it give?
Answer: -1.25

Question: With TCCTCTGCAACTCCAGATCTGC as the sequence, how does the sensor-assay potency score (higher = more potent) read?
Answer: -1.56

Question: For TACGTCTCTGGTGACAGGGAGT, which sensor-assay potency score (higher = more potent) is on record?
Answer: -0.714

Question: TTCTGACACAGGATGCGCCAGG was tested. Which sensor-assay potency score (higher = more potent) did it give?
Answer: -0.785

Question: With TTTCTCAAAGTCCATCTCCAGG as the sequence, how does the sensor-assay potency score (higher = more potent) read?
Answer: -1.2

Question: With TTCCATGGTCTGCATGACCATG as the sequence, how does the sensor-assay potency score (higher = more potent) read?
Answer: -1.55

Question: For TTTTTCTCGCAACTGATGGCAC, which sensor-assay potency score (higher = more potent) is on record?
Answer: -0.412

Question: For TGGAACGTCTGTAACCAGGTGA, which sensor-assay potency score (higher = more potent) is on record?
Answer: 0.0642

Question: Which sensor-assay potency score (higher = more potent) does the source give for TCACTTAGGAAATAGTACCTGC here?
Answer: -0.233

Question: Which sensor-assay potency score (higher = more potent) does the source give for TACTAGGCTCCGTAAGACCATC here?
Answer: -1.58

Target: HOXA6
Test: as above
Details: shRNA

Question: For TTATCAGAATAGAAACACGAGG, which sensor-assay potency score (higher = more potent) is on record?
Answer: -1.05

Question: TTGATGAGCTTGTTTTCCTTTT was tested. Which sensor-assay potency score (higher = more potent) did it give?
Answer: -0.78

Question: Which sensor-assay potency score (higher = more potent) does the source give for TTGTACTGCTGCTCGGGAGAAA here?
Answer: -0.818

Question: With TGAGGTGTACGTCTTGTCCGGG as the sequence, how does the sensor-assay potency score (higher = more potent) read?
Answer: -0.648

Question: TTGGCGATCTCGATGCGGCGGC was tested. Which sensor-assay potency score (higher = more potent) did it give?
Answer: -0.809

Question: TATCAGAATAGAAACACGAGGC was tested. Which sensor-assay potency score (higher = more potent) did it give?
Answer: -0.218

Question: How did the sensor-assay potency score (higher = more potent) turn out when TGTTGGTAGAAACAAGGTGAGG was run?
Answer: -1.56

Question: Which sensor-assay potency score (higher = more potent) does the source give for TTGGACTGTTGGTAGAAACAAG here?
Answer: -1.21

Question: How did the sensor-assay potency score (higher = more potent) turn out when TTGGTAGAAACAAGGTGAGGTG was run?
Answer: -0.106
